Test results: PubChem BioAssay AID2315 (National Center for Advancing Translational Sciences (NCATS), 2010)
The whole screen tested about 290,000 compounds, of which about 27,000 (9.3%) were called active. The list comes from a sample in which actives are over-represented; it also holds similar structures and randomly drawn compounds. Unmarked numbers belong to inactive results. No stated cut-off is given here; in the data, active means inhibition mostly above about 28% (no sharp cut-off); inactive means mostly below about 43%. Where a SMILES comes first, the peptide text is derived from it. The star is where a group is joined. OPac = O=C(CO*)c1ccccc1; Bz = O=C(c1ccccc1)*

Experiment: A qHTS for Small Molecule Inhibitors of Shiga Toxin; further: 0% is about no effect
Settings: Vero cells, Shiga toxin protein synthesis inhibition reporter; at 38.7 µM, hits give high values

Structure (SMILES)	inhibition
COCC(=O)N1CCCC(C(=O)c2ccc(C(F)(F)F)cc2)C1 (centres undefined)	-8.8%
O=C(/C=C/c1ccc(N2CCOCC2)cc1)c1ccccc1	68% (active)
Cc1ccc(CNCc2ccc3c(c2)OCO3)c(C)c1	-7.85%
Cc1ccc(C)c(NC(=O)c2cc(-c3cc(C)cc(C)c3O)n[nH]2)c1	1.58%
CC(C)C(=O)NCC(c1cccs1)S(=O)(=O)c1ccc(F)cc1 (centres undefined)	2.44%
CN(Cc1ccccc1)C(=O)COc1ccccc1	60.6% (active)
CCc1c(C)nc2cc(-c3cccs3)[nH]n2c1=O	153% (active)
CCCCNC(=O)c1ccccc1NC(=O)C1=C(C)OCCS1	1.7%
Cc1cc(C)c(S(=O)(=O)Nc2c(C)n(C)n(-c3ccccc3)c2=O)cc1[N+](=O)[O-]	-11.7%
COc1ccc(OC)c(NC(=O)C2CCCN2S(=O)(=O)c2cccc3nsnc23)c1 (centres undefined)	-4.24%
CCSc1ncc(Cl)c(C(=O)Nc2cc(C)ccc2C)n1	-1.29%
O=C(Nc1cccc(C(=O)N2CCCC2)c1)c1ccccc1	-3.28%
O=C(Cc1ccccc1Cl)N1CCOCC1	-11.4%
COc1cccc(N(CC(=O)N2CCc3ccccc3C2)S(C)(=O)=O)c1	-19.6%
COc1ccc(CCNC(=O)C(=O)NCC2OCCN2S(=O)(=O)c2ccc(OC)c(C)c2)cc1 (centres undefined)	2.43%
CSc1ncccc1C(=O)Nc1nc2ccc(F)cc2s1	138% (active)
CC(C)(C)c1ccc(C(=O)N2CCC(C(=O)N3CCCCC3)CC2)cc1	-4.15%
Cc1cccc(OCc2ccc(C(=O)Nc3ccc(F)cc3)cc2)c1	-8.13%
O=C(NC(c1ccccc1)c1ccccc1)N1CCN(CCO)CC1	8.02%
COc1cccc(-n2c(=S)sc3c(=O)n(-c4ccccc4C)c(SCC(=O)O)nc32)c1	20.4%
CN(CC(=O)Nc1ccc(N2CCOCC2)cc1)CC(=O)Nc1ccccc1[N+](=O)[O-]	-10.3%
CCN(CC)Cc1c(C(=O)N/N=C/c2cccc(OCc3ccc(F)cc3)c2)nnn1-c1nonc1N	-1.06%
COc1ccc2oc(N)c(C=O)c(=O)c2c1	63.7%
O=C(CCc1nnc2ccc(NCc3ccco3)nn12)Nc1cc(F)ccc1F	-6.06%
Cc1ccccc1CN(c1ccc(C(=O)NCC2CCCO2)cc1)S(C)(=O)=O (centres undefined)	-12.3%

Structure (SMILES)	inhibition
CCn1c(SCC(=O)NC2CC2)nnc1-c1ccccc1OC	-5.24%
COC(=O)c1ccc(CNC(=O)c2ccc3oc(C(C)C)nc3c2)cc1	71.8% (active)
O=C(NC1=NCCS1)[C@H](Cc1ccccc1)N1C(=O)c2ccccc2C1=O	-5.83%
CCN(CC(=O)NCc1ccco1)S(=O)(=O)c1ccc(F)cc1	-12.2%
CC(C)CNS(=O)(=O)c1ccc(CCC(=O)NCc2ccc(Cl)cc2)cc1	-10.9%
COc1ccc(C(=O)CSc2nccc(=O)[nH]2)cc1	11%
CC(=O)Nc1ccccc1OC(C)C(=O)N1CCC(C)CC1 (centres undefined)	-7.84%
O=S(=O)(Oc1ccccc1C(=S)N1CCOCC1)c1ccc(Cl)cc1	-36.2%
CCCC(=O)N1c2ccc(-c3csc(N)n3)cc2CC1C (centres undefined)	71.3% (active)
CCC(C)[C@H](NC(=O)N1CCn2c1nc1ccccc12)C(=O)NCc1ccc(OC)cc1 (some centres undefined)	13.9%
Cc1ccc(S(=O)(=O)Nc2nc(C)cc(N/N=C/c3ccc(O)cc3)n2)cc1	9.39%
Cc1cccc(C)c1NC(=O)CN1C(=O)C(C)Oc2ccccc21 (centres undefined)	-3.24%
CCN(CC)CCn1c(/N=C/c2cc(Br)ccc2O)nc2ccccc21	26.3%
Cc1nc2ccccc2nc1N/N=C/c1ccc(O)cc1O	55.6% (active)
c1ccc(-c2nnc(SCc3nc4ccccc4[nH]3)o2)cc1	36.1%
O=C(NCCCN1CCCC1=O)C(=O)NCC1OCCN1S(=O)(=O)c1ccc(Br)cc1 (centres undefined)	22.9%
COc1ccc(CCNS(=O)(=O)c2cc3c(cc2C)NC(=O)CO3)cc1OC	14.5%
COc1cc(NS(=O)(=O)c2ccc(NC(=O)c3ccc([N+](=O)[O-])cc3)cc2)ncn1	-2.79%
O=C(NCc1ccc2c(c1)OCO2)C(=O)NCC1OCCN1S(=O)(=O)c1ccc(F)cc1 (centres undefined)	-4.86%
CC(NCC(=O)Nc1cc(Cl)cc(Cl)c1)c1ccccc1 (centres undefined)	-4.69%
CCOc1ccccc1NS(=O)(=O)c1cc2c3c(c1)C(C)C(=O)N3CCC2 (centres undefined)	-4.9%
CCOc1ccc(NC(=O)[C@H](C)NC(=O)C2CC(=O)N(c3ccc(OC)cc3)C2)cc1 (some centres undefined)	-4.28%
CCCC(=O)N(CCN1CCOCC1)c1nc2ccc(OCC)cc2s1	1.4%
CCC(=O)N(CCc1ccccc1)Cc1cc2cc(C)ccc2[nH]c1=O	-0.364%
CCN1CCN(C(=O)C2CCCN(S(=O)(=O)c3ccc(OC)c(OC)c3)C2)CC1 (centres undefined)	11.9%

Structure (SMILES)	inhibition
Cc1ccc(NC(=O)c2c(NC(=O)CCC(=O)O)sc3c2CCCCC3)cc1	42.9% (active)
CN1CCCC(OC(=O)COc2ccc(Br)cc2)C1 (centres undefined)	-12%
Cc1ccccc1N1CCN(CCCN2C(=O)C3CCCCN3C2=O)CC1 (centres undefined)	-5.61%
CC(=O)c1cccc(NC(=O)C2CCN(C(=O)c3ccccc3Cl)CC2)c1	-18.7%
O=C(NC1CC1)c1ccc(-c2ccccc2)cc1	97.2% (active)
COc1ccc(OCc2cccc(C(=O)N3CCCC3)c2)cc1	147% (active)
CCc1ccccc1NC(=O)CCOc1ccccc1	-7.03%
O=C(c1cc(-c2cccs2)on1)N1CCCCC1	124% (active)
COc1ccc(-c2cn3ccsc3n2)cc1	43.6% (active)
O=C(CSC1=NCCS1)Nc1nc(-c2ccccc2)cs1	29.7%
C=CCSc1nsc(NC(=O)Nc2cccc(C(C)=O)c2)n1	22.6%
COc1ccccc1NC(=O)N1CCCC1C(=O)NCc1cccs1 (centres undefined)	-1.36%
COc1ccc(C2/C=C\CN(Cc3ccco3)C(C)C(=O)N2Cc2ccc(F)cc2)cc1 (centres undefined)	-2.61%
COc1cccc(OC)c1C(=O)N1CCN(Cc2cccnc2)CC1	11.9%
COc1ccccc1NC(=O)C1=C(C)NC(=O)NC1c1ccc(C)s1 (centres undefined)	1.28%
O=C(c1cc2nc(-c3ccccc3)cc(-c3ccccc3)n2n1)N1CCC2(CC1)OCCO2	10.6%
CCN1C(=O)c2cccc3c(S(=O)(=O)Nc4ccccc4O)ccc1c23	34.3%
O=C(Nc1ccccc1C(F)(F)F)c1cc(-c2ccc(O)cc2)on1	54.9% (active)
CC(NC(=O)COC(=O)c1ccc2c(c1)OCO2)c1ccccc1 (centres undefined)	17.4%
Cc1cc(NC(=O)Nc2c[nH]c(=O)[nH]c2=O)ccc1Br	-3.83%
COC(=O)c1sccc1NC(=S)Nc1ccc(C)cc1	39.9% (active)
O=C(COC(=O)c1ccccn1)Nc1cccc2ccccc12	-15.8%
O=C(CNC(=O)c1ccccc1)NCC(=O)OCC(=O)c1ccccc1 (Bz-Gly-Gly-OPac)	-5.66%
COc1ccc(OC)c(NC(=S)N2CCc3ccccc3C2)c1	46.8% (active)
COc1ccc(C(C)NC(=O)C2CCCC2)cc1 (centres undefined)	-3.92%

Structure (SMILES)	inhibition
COc1ccc(NC(=O)Cn2ncn3c(cc4ccccc43)c2=O)c(OC)c1OC	-6.32%
N/C(=N\OC(=O)CCc1ccccc1)c1cccnc1	55.1% (active)
Cn1c(-c2ccc(F)cc2)cnc1SCC(=O)NNC(=O)Cc1ccccc1	18.3%
CCN(C(=O)COC(=O)c1cc(NS(=O)(=O)c2ccc(Cl)c([N+](=O)[O-])c2)ccc1O)C1CCCCC1	-7.83%
CC(C)NS(=O)(=O)c1ccc(OCC(=O)NC2CCCCCC2)cc1	-16.9%
Cc1cccc2[nH]c(CN(C)C(=O)C3CCC(=O)N(CCc4ccccc4)C3)nc12 (centres undefined)	17.9%
CCOc1ccc(NC(=O)CCC(=O)NNC(=O)NC2CCCCC2)cc1	-9.72%
CCCc1ccc(-c2csc(NC(=O)Cc3cccs3)n2)cc1	13%
COc1ccccc1OC(C)C(=O)Nc1ccc(S(=O)(=O)Nc2nccs2)cc1 (centres undefined)	-4.41%
COCC(C)NC(=O)c1ccc(Cl)c(Cl)c1 (centres undefined)	-2.73%
CCOC(=O)CSc1nc2sc3c(c2c(=O)[nH]1)CC(C)(C)OC3	-6.92%
O=C(O)C1CCCCC1C(=O)N1CCN(S(=O)(=O)c2ccc(F)cc2)CC1 (centres undefined)	-21.1%
Cc1ccc(OCC(=O)Nc2ccc(C(=O)O)cc2NC(=O)COc2ccc(C)c(C)c2)cc1C	-6.8%
Cn1c(=O)n(C)c2cc(S(=O)(=O)Nc3ccc(F)cc3)ccc21	0.488%
COC(=O)c1c(NC(=O)COc2ccc(Cl)cc2Cl)sc2c1CC(C)(C)NC2(C)C	-5.3%
Cc1cccc(-c2noc(-c3ccc(F)cc3)n2)c1	152% (active)
OCCN1CCN(c2nnc(-c3ccccc3)c3ccccc23)CC1	-4.9%
CC(=O)c1ccc2c(c1)c1ccccc1n2CC(C)C	-9.15%
Cc1nnc(NC(=O)Nc2ccc(Cl)c(Cl)c2)s1	-3.3%
Cc1cccc(N2Cc3ccccc3C2=NC(=O)c2ccc(Cl)nc2)c1	0% (active)
C/C(=N\NC(=O)c1cccnc1)c1ccc(-c2ccccc2)cc1	20.1%
O=C(c1cccc(S(=O)(=O)Nc2ccccc2Cl)c1)N1CCN(C(=O)c2ccco2)CC1	10.9%
COc1ccc(NC(=O)NN2CCN(C)CC2)c(OC)c1	-17.8%
Cc1csc(Nc2ccc(Cl)cc2)[n+]1-c1ccc(Cl)cc1	19.3%
